Records with an inconclusive call do not appear. Active and inactive are the calls of the source. Unless noted, the call rests on the fitted dose curve; in most records, active means well fitted curve in the direction sought with a large enough effect in the repeat runs; inconclusive means weak or mixed curves; inactive means no such curve, though single readings can be large; an effect the other way counts as inactive or inconclusive.
How the values were obtained:
[1] = qHTS assay to identify small molecule antagonists of the retinoid-related orphan receptor gamma (ROR-gamma) signaling pathway - cell viability counter screen (AID 1159520); further: nearly all actives have a fitted effect of over 50% in size; further: potency means the concentration at half of the fitted maximal effect
Procedure, shortened: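 Tet-on ROR gamma CHO cells (1,000/well) were plated 4 hr, given compounds in DMSO for 2 hr at 37 C, then induced with 1 uM final doxycycline for 16 hr. Viability was read as ATP by CellTiter-Glo luminescence after 30 min.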

[2] = biological target: Nuclear receptor ROR-gamma (Homo sapiens) (UniProt P51449); assay: qHTS assay to identify small molecule antagonists of the retinoid-related orphan receptor gamma (ROR-gamma) signaling pathway (AID 1159521; further: nearly all actives have a fitted effect of over 50% in size; further: potency means the concentration at half of the fitted maximal effect)
Procedure, shortened: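 CHO cells expressing RORγ under a TET-on promoter, luciferase under RORE control. Dox 1 uM final, 16 h; compounds added 2 h prior. Luminescence decrease measured.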

[3] = qHTS assay to identify small molecule agonists of the AP-1 signaling pathway - cell viability counter screen (AID 1159525; calls by dose curve; further: nearly all actives have a fitted effect of over 55% in size; further: potency means the concentration at half of the fitted maximal effect)
Procedure, shortened: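 Each titration point was normalised to DMSO and tetra n-octyl ammonium bromide controls. The read was Cell Titer Glo luminescence after 30 min at RT, following 5 h compound exposure of ME-180 AP-1-bla cells at 37 °C.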

[4] = qHTS assay to identify small molecule agonists of the AP-1 signaling pathway (AID 1159526; calls by dose curve; further: potency means the concentration at half of the fitted maximal effect)
[5] = qHTS assay to identify small molecule agonists of the RXR signaling pathway - cell viability counter screen (AID 1159529); further: nearly all actives have a fitted effect of over 50% in size; further: potency means the concentration at half of the fitted maximal effect
Procedure, shortened: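 Same-well viability check after the LiveBLAzer FRET read: CellTiter-Glo added, luminescence measured after 30 min at room temperature. Reporter HEK 293T cells had been treated with compounds for 16 hr following a 5 hr preincubation.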

[6] = qHTS assay to identify small molecule antagonists of the retinoid acid receptor (RAR) signaling pathway - cell viability counter screen (AID 1159551); further: nearly all actives have a fitted effect of over 35% in size; further: potency means the concentration at half of the fitted maximal effect
Procedure, shortened: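 C3RL4 RARE-luciferase line; cpds + retinol 1 uM final, 6 h, 37 C/5% CO2; CellTiter-Glo ATP luminescence, 30 min RT.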

[7] = qHTS assay to identify small molecule antagonists of the retinoic acid receptor (RAR) signaling pathway (AID 1159552; further: nearly all actives have a fitted effect of over 50% in size; further: potency means the concentration at half of the fitted maximal effect)
Procedure, shortened: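 Readout: luciferase luminescence, 30 min post-reagent at RT. Setup: C3RL4 RARE reporter cells, compounds plus retinol 1 uM final, 6 hr incubation at 37 C and 5% CO2.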

[8] = biological target: Retinoic acid receptor RXR-alpha (Homo sapiens) (UniProt P19793); assay: qHTS assay to identify small molecule agonists of the RXR signaling pathway (AID 1159527; calls by dose curve; further: on the % scale 0 is the no-effect control and ±100 the full control effect; nearly all actives have a fitted effect of over 35% in size)
Procedure, shortened: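 Beta-lactamase reporter assay, agonist format. Engineered HEK 293T line, charcoal-stripped FBS at 2%, overnight (16 hr) exposure, fluorescence at 460 and 530 nm after 405 nm excitation.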

[9] = qHTS assay to identify small molecule agonists of the peroxisome proliferator-activated receptor delta (PPARd) signaling pathway - cell viability counter screen (AID 743211); further: potency means the concentration at half of the fitted maximal effect; nearly all actives have a fitted effect of over 55% in size
Procedure, shortened: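 Luminescent ATP viability assay (CellTiter-Glo, 30 min RT) in UAS-bla HEK293H cells carrying the PPAR delta reporter construct, 3000 cells/well, after a 17 h compound treatment at 37 C.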

[10] = qHTS assay to identify small molecule antagonists of the peroxisome proliferator-activated receptor delta (PPARd) signaling pathway - cell viability counter screen (AID 743213); further: nearly all actives have a fitted effect of over 50% in size; further: potency means the concentration at half of the fitted maximal effect
Procedure, shortened: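 Same-well viability: cells pre-incubated 5 h, dosed with compound plus 300 nM L165041, kept 17 h at 37 C, FRET substrate 2 h RT, then CellTiter-Glo 30 min RT and luminescence.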

[11] = qHTS assay to identify small molecule agonists of the farnesoid-X-receptor (FXR) signaling pathway - cell viability counter screen (AID 743218); further: nearly all actives have a fitted effect of over 45% in size; further: potency means the concentration at half of the fitted maximal effect
Procedure, shortened: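 Luminescence from CellTiter-Glo, read after 30 min at RT, reports viability of GeneBLAzer FXR-UAS-bla HEK 293T cells treated 16 h with compounds in the wells used for the beta-lactamase reporter.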

[12] = qHTS assay to identify small molecule antagonists of the farnesoid-X-receptor (FXR) signaling pathway - cell viability counter screen (AID 743221; active means well fitted cell-killing curve with a large enough effect in the repeat runs, not every such curve was filed as active; further: nearly all actives have a fitted effect of over 50% in size; further: potency means the concentration at half of the fitted maximal effect)
Procedure, shortened: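 In GeneBLAzer FXR-UAS-bla HEK 293T cells stimulated with 50 uM chenodeoxycholic acid (final), compounds acted for 16 h at 37 C. Viability was assessed afterwards by CellTiter-Glo luminescence.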

[13] = qHTS assay to identify small molecule agonists of the vitamin D receptor (VDR) signaling pathway - cell viability counter screen (AID 743224)
Procedure, shortened: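 Cytotoxicity counter screen: VDR-bla cells, 16 h compound exposure at 37C, 5% CO2; CellTiter-Glo luminescence, 30 min RT, same wells as bla read.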

[14] = qHTS assay to identify small molecule antagonists of the vitamin D receptor (VDR) signaling pathway - cell viability counter screen (AID 743225)
Procedure, shortened: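 Luminescent cell viability (CellTiter-Glo) in VDR-bla HEK 293T cells after 16 h compound exposure at 37C in the presence of 3 nM final 1-alpha,25-dihydroxy vitamin D3.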

[15] = biological target: Peroxisome proliferator-activated receptor delta (Homo sapiens) (UniProt Q03181); assay: qHTS assay to identify small molecule agonists of the peroxisome proliferator-activated receptor delta (PPARd) signaling pathway (AID 743212; calls by dose curve; further: on the % scale 0 is the no-effect control and ±100 the full control effect)
Procedure, shortened: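 Beta-lactamase reporter read by fluorescence (LiveBLAzer B/G FRET, 2 h, room temperature). Test agents, in DMSO, incubated at 37 C with PPARd-bla HEK293H cells.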

[16] = biological target: Peroxisome proliferator-activated receptor delta (Homo sapiens) (UniProt Q03181); assay: qHTS assay to identify small molecule antagonists of the peroxisome proliferator-activated receptor delta (PPARd) signaling pathway (AID 743215; active means well fitted inhibition curve with a large enough effect in the signal ratio in the repeat runs, not every such curve was filed as active; the % refers to the signal ratio;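 further: cells stimulated with agonist L165041 at 300 nM final during compound exposure; series mostly up to about 62 µM; on the % scale 0 is the no-effect control and ±100 the full control effect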)
Procedure, shortened: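 HEK293H GeneBLAzer PPARd UAS-bla reporter cells; cpd + L165041 300 nM final, 17 h 37 C; LiveBLAzer B/G FRET substrate 2 h RT; fluorescence intensity read-out. Antagonist mode.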

[17] = biological target: Bile acid receptor (Homo sapiens) (UniProt Q96RI1); assay: qHTS assay to identify small molecule antagonists of the farnesoid-X-receptor (FXR) signaling pathway (AID 743217; active means well fitted inhibition curve with a large enough effect in the signal ratio in the repeat runs, not every such curve was filed as active; the % refers to the signal ratio; further: on the % scale 0 is the no-effect control and ±100 the full control effect)
Procedure, shortened: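 Read-out: beta-lactamase FRET fluorescence (LiveBLAzer B/G substrate, 2 h, room temperature) in GeneBLAzer FXR-UAS-bla HEK 293T cells. Compounds were co-dosed with 50 uM chenodeoxycholic acid (final) and incubated 16 h at 37 °C.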

[18] = biological target: Bile acid receptor (Homo sapiens) (UniProt Q96RI1); assay: qHTS assay to identify small molecule agonists of the farnesoid-X-receptor (FXR) signaling pathway (AID 743220; active means well fitted activation curve with a large enough effect in the signal ratio in the repeat runs, not every such curve was filed as active; the % refers to the signal ratio; further: on the % scale 0 is the no-effect control and ±100 the full control effect)
Procedure, shortened: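 FXR-UAS-bla HEK 293T cells carrying a UAS-driven beta-lactamase reporter were plated for 5 h at 37C/5% CO2, then exposed to DMSO-dissolved Tox21 10K compounds for 16 h at 37C. A LiveBLAzer B/G FRET substrate was loaded for 2 h at room temperature before fluorescence reading.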

[19] = qHTS assay to identify small molecule agonists of the retinoic acid receptor (RAR) signaling pathway (AID 1159553); further: on the % scale 0 is the no-effect control and ±100 the full control effect
Procedure, shortened: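 RARE-luc C3RL4 cells; overnight attachment 37 C/5% CO2; compound (DMSO) 6 hr; luciferase reagent, 30 min RT; luminescence read-out.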

[20] = biological target: Vitamin D3 receptor (Homo sapiens) (UniProt P11473); assay: qHTS assay to identify small molecule antagonists of the vitamin D receptor (VDR) signaling pathway (AID 743223; active means well fitted inhibition curve with a large enough effect in the signal ratio in the repeat runs, not every such curve was filed as active; the % refers to the signal ratio; further: on the % scale 0 is the no-effect control and ±100 the full control effect)
Procedure, shortened: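 Agonist 1alpha,25-dihydroxyvitamin D3 (3 nM in well) was added with each compound to VDR-bla cells preincubated 4 h. Cells stood 16 h at 37C, then FRET substrate 2 h at room temperature; fluorescence intensity recorded.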

Sequence of Retinoic acid receptor RXR-alpha (Homo sapiens) (P19793 whole entry, looked up): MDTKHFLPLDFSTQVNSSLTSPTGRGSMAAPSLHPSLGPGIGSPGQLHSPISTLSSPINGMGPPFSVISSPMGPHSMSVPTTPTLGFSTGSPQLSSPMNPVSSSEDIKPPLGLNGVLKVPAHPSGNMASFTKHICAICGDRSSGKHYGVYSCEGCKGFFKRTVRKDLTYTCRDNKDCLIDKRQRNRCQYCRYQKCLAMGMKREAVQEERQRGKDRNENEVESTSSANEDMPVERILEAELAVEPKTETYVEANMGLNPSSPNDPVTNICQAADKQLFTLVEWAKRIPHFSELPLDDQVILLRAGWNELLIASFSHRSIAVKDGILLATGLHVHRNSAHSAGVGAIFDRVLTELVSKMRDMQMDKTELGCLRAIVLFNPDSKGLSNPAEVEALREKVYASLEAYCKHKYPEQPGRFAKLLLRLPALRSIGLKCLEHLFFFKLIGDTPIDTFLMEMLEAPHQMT
Sequence of Peroxisome proliferator-activated receptor delta (Homo sapiens) (Q03181 whole entry, looked up): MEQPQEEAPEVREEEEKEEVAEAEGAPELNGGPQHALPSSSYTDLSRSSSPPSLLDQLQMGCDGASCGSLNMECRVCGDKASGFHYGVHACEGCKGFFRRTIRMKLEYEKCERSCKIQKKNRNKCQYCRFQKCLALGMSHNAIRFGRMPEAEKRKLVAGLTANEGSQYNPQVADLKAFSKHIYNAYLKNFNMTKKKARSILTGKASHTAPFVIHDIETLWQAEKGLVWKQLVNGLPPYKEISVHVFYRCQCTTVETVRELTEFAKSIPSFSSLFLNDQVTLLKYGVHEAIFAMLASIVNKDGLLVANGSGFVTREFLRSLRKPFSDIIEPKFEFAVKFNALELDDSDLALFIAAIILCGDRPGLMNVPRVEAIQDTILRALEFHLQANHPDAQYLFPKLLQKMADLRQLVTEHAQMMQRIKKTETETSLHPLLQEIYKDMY
Sequence of Bile acid receptor (Homo sapiens) (Q96RI1 whole entry, looked up): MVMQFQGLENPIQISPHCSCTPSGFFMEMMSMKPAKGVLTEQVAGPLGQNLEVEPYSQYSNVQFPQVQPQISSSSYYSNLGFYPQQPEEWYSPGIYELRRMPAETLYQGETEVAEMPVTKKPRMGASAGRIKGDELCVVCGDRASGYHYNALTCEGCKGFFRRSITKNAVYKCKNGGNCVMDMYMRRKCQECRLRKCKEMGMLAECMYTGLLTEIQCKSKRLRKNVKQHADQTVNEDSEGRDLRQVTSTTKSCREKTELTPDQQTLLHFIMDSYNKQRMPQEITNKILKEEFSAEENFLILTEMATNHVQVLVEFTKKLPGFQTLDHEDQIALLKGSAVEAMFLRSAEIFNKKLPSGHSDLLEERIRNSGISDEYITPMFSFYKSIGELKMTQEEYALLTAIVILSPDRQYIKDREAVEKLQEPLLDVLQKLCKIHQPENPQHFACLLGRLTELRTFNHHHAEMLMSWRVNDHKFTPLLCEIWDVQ
Sequence of Vitamin D3 receptor (Homo sapiens) (P11473 whole entry, looked up): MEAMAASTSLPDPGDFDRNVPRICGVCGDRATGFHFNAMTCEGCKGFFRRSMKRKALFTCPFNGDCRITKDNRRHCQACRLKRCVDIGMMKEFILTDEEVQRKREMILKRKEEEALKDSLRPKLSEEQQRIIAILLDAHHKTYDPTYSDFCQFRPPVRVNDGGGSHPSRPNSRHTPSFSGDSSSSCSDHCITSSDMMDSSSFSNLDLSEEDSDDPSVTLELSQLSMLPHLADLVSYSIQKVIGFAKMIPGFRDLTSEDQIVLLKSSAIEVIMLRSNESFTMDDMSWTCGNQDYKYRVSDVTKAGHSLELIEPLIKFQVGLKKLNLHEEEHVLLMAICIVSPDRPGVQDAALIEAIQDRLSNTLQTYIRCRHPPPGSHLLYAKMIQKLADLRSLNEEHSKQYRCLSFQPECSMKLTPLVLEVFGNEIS

ClC(c1ccccc1)(c1ccccc1)c1ccccc1
inactive: Potency [1] | Potency [2] | Potency [3] | Potency [4] | Potency [5] | Potency [6] | Potency [7]

[Cl][Eu]([Cl])[Cl]
inactive: Potency [1] | Potency [2] | Potency [3] | Potency [8] | Potency [5] | Potency [6]

CN1CCN(C)CC1
inactive: Potency [1] | Potency [2] | Potency [3] | Potency [8] | Potency [5] | Potency [6] | Potency [7]

CN(C)CCOc1ccc(/C(=C(/CCCl)c2ccccc2)c2ccccc2)cc1
active: Potency [9] 14.5 µM | Potency [10] 10.3 µM | Potency [11] 20.5 µM | Potency [12] 40.9 µM | Potency [13] 12.9 µM | Potency [14] 12.9 µM | Potency [1] 51 µM | Potency [2] 22.8 µM | Potency [3] 36.4 µM | Potency [5] 18.3 µM | Potency [6] 51 µM | Potency [7] 57.2 µM

CC(O)(c1ccc(Cl)cc1)c1ccc(Cl)cc1
active: Potency [3] 54.9 µM | Potency [5] 38.9 µM | Potency [7] 61.1 µM
inactive: outcome [15] | Potency [10] | Potency [16] | Potency [17] | Potency [11] | outcome [18] | Potency [12] | Potency [1] | Potency [2]

C=C[Si](C)(C)Cl
inactive: activity, negative = cytotoxicity [1] 5.94% [at 8.39 µM] | activity change, negative = inhibition [2] -27.2% [at 8.39 µM] | viability change, negative = cytotoxic [3] -3.04% [at 6.97 µM] | activation [8] 0.333% [at 6.98 µM] | activity change, negative = cytotoxicity [6] -1.54% [at 8.39 µM] | activity, negative = inhibition [7] 83.8% [at 8.39 µM]

CC(CC(C)(C)C)CC(C)(C)CC(C)(C)C (stereo not drawn)
inactive: Potency [1] | Potency [2] | Potency [3] | Potency [4] | Potency [5] | Potency [6]

CCc1c(C)cc(N)c(CC)c1N
inactive: Potency [1] | Potency [2] | Potency [3] | Potency [8] | Potency [5] | Potency [6]

NCc1cccc(C2CCN(C(=O)c3ccc(C#Cc4ccccc4F)o3)CC2)c1
inactive: outcome [18] | Potency [19]
active: Potency [9] 21.9 µM | Potency [10] 49 µM | Potency [11] 34.7 µM | Potency [13] 54.9 µM | Potency [14] 34.7 µM | Potency [1] 43.3 µM | Potency [2] 34.4 µM | Potency [3] 54.9 µM | Potency [5] 13.8 µM | Potency [6] 68.6 µM | Potency [7] 54.5 µM

C/C=C/C(=O)OCC(C)C
inactive: Potency [1] | Potency [2] | Potency [5] | Potency [6] | Potency [7]
active: Potency [4] 54.9 µM

CCCCCCCCCC[N+](C)(CCCCCCCCCC)CCC[Si](OC)(OC)OC
active: Potency [9] 9.77 µM | Potency [10] 9.77 µM | Potency [11] 8.71 µM | Potency [13] 6.92 µM | Potency [1] 24.3 µM | Potency [2] 21.7 µM | Potency [5] 21.9 µM | Potency [6] 30.6 µM | Potency [7] 61.1 µM
inactive: outcome [15] | Potency [16] | Potency [20]

From PubChem BioAssay (Tox21)
